Source: PubChem
The list is not random: actives were taken first. Their share in the collection is about 9.3%.
M1 antag: antagonists of rat M1 muscarinic receptor; Muscarinic acetylcholine receptor M1 (Rattus norvegicus), P08482; CHO-M1 cells, Fluo-4 calcium, ACh EC80 antagonist mode; active compounds read low; B-score at 10 µM; hit rate 3.4% among 64,000; AID 628, 2007;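 active means calcium fluorescence response, raw or row-and-column corrected B-score, differing from the plate sample mean either way at a set confidence level, mostly lower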
Target sequence (P08482 whole entry, looked up): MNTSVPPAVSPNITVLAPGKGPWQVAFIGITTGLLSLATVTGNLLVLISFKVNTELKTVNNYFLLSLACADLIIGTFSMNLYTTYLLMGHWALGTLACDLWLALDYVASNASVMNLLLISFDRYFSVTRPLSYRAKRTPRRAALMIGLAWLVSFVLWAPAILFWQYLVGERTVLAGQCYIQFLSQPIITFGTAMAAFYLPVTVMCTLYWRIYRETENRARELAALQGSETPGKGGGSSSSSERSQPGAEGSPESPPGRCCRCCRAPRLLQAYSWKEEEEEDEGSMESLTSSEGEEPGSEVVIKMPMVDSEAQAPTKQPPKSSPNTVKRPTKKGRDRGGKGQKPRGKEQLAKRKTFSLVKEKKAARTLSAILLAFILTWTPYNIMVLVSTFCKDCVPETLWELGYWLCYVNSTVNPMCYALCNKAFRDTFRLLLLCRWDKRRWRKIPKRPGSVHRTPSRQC
Htt clearance: clearance of mutant huntingtin inclusions, primary screen, imaging, HeLa Exon1htt(103Q)mCFP, confocal imaging | aggregate imaging; zero = plate's median compound well | inhibition, % at 1.5 µM | hit rate 0.42% among 47,000;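 active means inhibition of aggregate fluorescence above about 70%, also judged a hit by eye on the cell image, limit read from the data, passing the limit was not always enough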;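 further: cells exposed to compound for three days before fixation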
A340 absorber: compound light absorbance at 340 nm, profiling panel, artefact control, biochemical, MLSMR library, data from PS, PMK, MK assays | AID 708, 2007 | fold change at 10 µM | 65,000 tested, under 10 active | compound absorbance at 340 nm, fold over control;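 active means at 10 µM dose, initial 340 nm absorbance at least 2 fold that of control wells; inactive means change under 2 fold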;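 further: initial absorbance extrapolated from kinetic A340 decline of NADH oxidation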
Autofluor 339: intrinsic fluorescence of library compounds, ex339/em460 – biochemical, MLSMR library, data from DPM-DC assay, artefact control, profiling panel; compound autofluorescence, ex339/em460 nm, NADH buffer; active compounds read high; 1 = no-compound wells, NADH background; fluorescence fold increase at 10 µM; hit rate 5.5% among 65,000;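 active means at 10 µM, mean starting fluorescence two-fold or more over control wells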;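 further: signal is the first read of a kinetic run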
NADH coupling: inhibitors of PK/LDH coupling enzymes, profiling panel, artefact control, biochemical, MLSMR library; coupled PK/LDH NADH assays, four targets; IC50, µM (top dose mostly 10 µM), without a hit: at the highest dose inhibition; hit rate 0.02% among 65,000; AID 774, 2007;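 active means single-dose screening hits from any of four coupled enzyme assays that gave an IC50 when retested across doses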;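 further: the DPM-DC format reads NADH fluorescence rather than 340 nm absorbance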
M1 ag: M1 muscarinic receptor agonists, primary screen, CHO-M1 cells, Fluo-4 calcium, agonist mode; hit rate 3% among 64,000; Fluo-4 calcium fluorescence; active compounds read high; Muscarinic acetylcholine receptor M1; B-score at 10 µM;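 active means fluorescence rise, raw or as B-score row- and column-corrected plate score, outside the 99.7% band of its plate's samples, either direction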
M1 antag confirm: rat M1 muscarinic receptor antagonists, confirmation, CHO cells, Fluo-4 calcium, duplicate; shares compounds with M1 antag; ACh EC80 antagonism; active compounds read low; calcium response (max-min fluorescence) at 10 µM; hit rate 43% among 1,700; AID 677, 2007;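 active means calcium response below the same-plate mean of wells given acetylcholine alone at its 80%-effect dose, minus 3 SD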;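 further: raw fluorescence intensity difference in arbitrary instrument units and not normalized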
mGluR4 antag: human mGluR4 response to M1 antagonist hits, M1 allosteric modulator project, cell-based, antagonist mode, secondary assay 1 | shares compounds with M1 antag | CHO-mGluR4 calcium flux, Fluo-4 fluorescence, glutamate EC80; active compounds read low | fluorescence response (max-min) at 10 µM | hit rate 0.9% among 1,700;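 active means fluorescence response below the plate's average for near-maximal glutamate wells, less 3 SD of those wells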;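 further: raw unnormalized fluorescence span taken in the window right after glutamate addition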
* marks the source's active call; other numbers are inactive results; nt = no result given.

SMILES	M1 antag	Htt clearance	A340 absorber	Autofluor 339	NADH coupling	M1 ag	M1 antag confirm	mGluR4 antag
CCc1ccc(CNC(=O)CN2C(=O)COc3ccccc32)cc1	-0.34	nt	1	1.1	1%	-0.79	nt	nt
COCc1nc(-c2ccc(-c3ccc(C)cc3)nc2OC)no1	0.47	-5	1	1.9	7%	0.18	nt	nt
O=c1[nH]c(=O)n(Cc2ccco2)c2c1C(C(F)(F)F)(C(F)(F)F)N=C(Cc1ccccc1)N2	nt	38	nt	nt	nt	nt	nt	nt
CN1CCN(C(=O)CN(Cc2ccc(Cl)cc2)S(C)(=O)=O)CC1	-2.5*	nt	1	1	1%	0.58	538	211
CCOC(=O)C1CCN(c2nc(C)nc3c2oc2ccccc23)CC1	-0.98	nt	1.1	1.1	5%	0.9	nt	nt
CCOc1ccccc1N(C(=O)c1ccco1)C(C(=O)NC1CCCC1)c1cccnc1 (configuration not stated)	0.98	-28	0.97	1.1	5%	1.8	nt	nt
CCN(CC)CCCn1c(=S)[nH]c2ccc(Cl)cc2c1=O	-1.4*	12	1.1	1.1	8%	0.023	596	239
O=C(NCCN1CCCCCC1)C1CCN(S(=O)(=O)N2CCOCC2)CC1	-5.2*	-33	0.97	1.1	7%	-0.086	608	239
Cc1cc(NC(=O)CN2CCN(c3ccccc3F)CC2)nc2c1c(=O)oc1ccccc12	0.76	nt	1.1	1	5%	0.69	nt	nt
CCS(=O)CCSc1nc2ccccc2s1 (configuration not stated)	nt	10	nt	nt	nt	nt	nt	nt
Cc1ccc(C2c3sc(=O)[nH]c3SC3C(=O)NC(=O)C32)cc1 (configuration not stated)	0.26	nt	1	1	2%	0.14	nt	nt
Cn1c(C(=O)NCCN2CCN(Cc3ccccc3)CC2)cc2c(=O)n(C)c3ccccc3c21	-6.9*	nt	1	1.2	5%	0.043	288*	263
Cc1[nH]c2ccccc2c1C(=O)CN1CCCCC1CCO (configuration not stated)	-0.029	nt	1	1	7%	-0.2	nt	nt
CCn1c(C)nc2cc(S(=O)(=O)N3CCCC3)ccc21	-1.5	nt	1.1	1.1	7%	3.8	nt	nt
CCn1c(=O)cc(SCC(=O)N2CCN(Cc3ccc4c(c3)OCO4)CC2)c2ccccc21	-5.7*	-25	1.1	1.2	3%	0.33	432*	236
OCCN=C(c1ccccc1)C12CN3CN(CN(C3)C1)C2	-2.4*	nt	1	1	1%	-0.87	466	215
Cc1csc(NC(=O)CSc2ncnc3c2cnn3-c2ccccc2Cl)n1	-2.7*	nt	1	1.1	4%	3.9	501	184
Cc1cc(C(=O)OCC(=O)Nc2cc(C)on2)c2ccccc2n1	-6.1*	nt	1.1	1.2	0%	-0.61	656	228
CC(=O)NC1C(=O)Nc2c1cccc2C(F)(F)F (configuration not stated)	0.31	37	1	1.3	1%	-0.26	nt	nt
Oc1ccccc1Oc1ncc(Br)c(N2CCOCC2)n1	-17*	56	0.99	1.1	7%	-0.35	16*	258
